# Data reported in the supplement of paper PMC12645437, “Orthogonal IMiD-Degron Pairs Induce Selective Protein Degradation in Cells” (ACS Chemical Biology, 2025).
# Whole data set: some 8,300 sequences, median “log2 fold change of degron read counts, EGFP-low vs EGFP+ sorted cells (limma voom), compound-induced degradation” near -1.1, cut for the highest 2% near 3.2. What follows is part of a selection rich in the highest values, with near analogues and random picks from the rest.
# Target: T1, CRBN, Q96SW2
# T1 chain: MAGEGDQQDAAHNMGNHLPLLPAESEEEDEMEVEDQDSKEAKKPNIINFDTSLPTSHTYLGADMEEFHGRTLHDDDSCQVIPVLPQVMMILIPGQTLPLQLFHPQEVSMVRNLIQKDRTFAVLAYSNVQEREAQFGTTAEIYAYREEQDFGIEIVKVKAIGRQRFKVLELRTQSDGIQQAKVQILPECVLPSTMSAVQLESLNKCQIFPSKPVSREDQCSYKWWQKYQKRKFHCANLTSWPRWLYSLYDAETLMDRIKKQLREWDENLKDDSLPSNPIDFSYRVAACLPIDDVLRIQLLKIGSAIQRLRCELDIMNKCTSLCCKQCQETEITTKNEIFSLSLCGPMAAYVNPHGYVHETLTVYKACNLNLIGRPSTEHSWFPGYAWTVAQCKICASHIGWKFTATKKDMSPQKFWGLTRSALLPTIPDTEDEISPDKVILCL
# Assay: log2 fold change of degron read counts, EGFP-low vs EGFP+ sorted cells (limma voom), compound-induced degradation; higher = more compound-induced degradation of the degron-EGFP fusion; degrons are variants of IKZF1/3 zinc finger 2; compound dose not given here
# Conditions: Jurkat, 18 h
# [1] = compound: compound 19 (5-tert-butyl-thalidomide)
# [2] = compound: compound 22 (5-morpholino-thalidomide)
# [3] = compound: compound 33 (diphenyl IMiD analogue)
# 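Further: pooled lentiviral library of zinc finger degron-EGFP fusions in mCherry-positive Jurkat cells, FACS-sorted after compound exposure, with degron abundance counted by next-generation sequencing.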
Sequence,log2 fold change of degron read counts [1],log2 fold change of degron read counts [2],log2 fold change of degron read counts [3],log2 fold change of degron read counts (compound: thalidomide)
"FWCEICGRSFTQKGNLLRHIKL [46F_47W_49E_50I_52G_53R_54S_55F_67L_, Q9UKT9]",0.727,1.06,0.626,-1.3
"FWCPVCGAFFTQKGNLLRHIKL [46F_47W_49P_50V_52G_53A_54F_55F_67L_, Q9UKT9]",2.23,2.56,1.97,0.614
"FICNVCGACFTQKGNLLRHIKL [46F_47I_49N_50V_52G_53A_54C_55F_67L_, Q9UKT9]",-2.35,-0.443,0.594,0.469
"FRCNQCGHHFTQKGNLLRHIKL [46F_47R_49N_50Q_52G_53H_54H_55F_67L_, Q9UKT9]",-2.62,-2.49,-2.68,-2.74
"FMCNVCGAVFTQKGNLLRHIKL [46F_47M_49N_50V_52G_53A_54V_55F_67L_, Q9UKT9]",-2.62,-1.87,0.807,-0.813
"FCCEVCGAWFTQKGNLLRHIKL [46F_47C_49E_50V_52G_53A_54W_55F_67L_, Q9UKT9]",-0.654,-0.581,0.156,-0.895
"FKCEICGADFTQKGNLLRHIKL [46F_47K_49E_50I_52G_53A_54D_55F_67L_, Q9UKT9]",-1.37,-3.36,-2.54,-1.55
"FFCPQCGAHFTQKGNLLRHIKL [46F_47F_49P_50Q_52G_53A_54H_55F_67L_, Q9UKT9]",0.0594,0.455,0.502,-0.835
"FSCPICGRAFTQKGNLLRHIKL [46F_47S_49P_50I_52G_53R_54A_55F_67L_, Q9UKT9]",-0.662,-1.1,0.646,0.0583
"FGCPICGAQFTQKGNLLRHIKL [46F_47G_49P_50I_52G_53A_54Q_55F_67L_, Q9UKT9]",3.58,2.65,1.84,1.37
"FDCPICGAQFTQKGNLLRHIKL [46F_47D_49P_50I_52G_53A_54Q_55F_67L_, Q9UKT9]",2.24,1.5,1.26,2.56
"FQCPICGAQFTQKGNLLRHIKL [46F_47Q_49P_50I_52G_53A_54Q_55F_67L_, Q9UKT9]",0.697,2.72,2.41,3.65
"FHCPICGAQFTQKGNLLRHIKL [46F_47H_49P_50I_52G_53A_54Q_55F_67L_, Q9UKT9]",2.46,2.8,2.49,1.66
"FNCPICGAQFTQKGNLLRHIKL [46F_47N_49P_50I_52G_53A_54Q_55F_67L_, Q9UKT9]",2.48,1.86,1.27,1.1
"FCCPICGAQFTQKGNLLRHIKL [46F_47C_49P_50I_52G_53A_54Q_55F_67L_, Q9UKT9]",2.39,2.66,2.87,1.93
"FMCEICGHLFTQKGNLLRHIKL [46F_47M_49E_50I_52G_53H_54L_55F_67L_, Q9UKT9]",-2.89,-3.26,-2.2,-2.63
"FNCPICGRWFTQKGNLLRHIKL [46F_47N_49P_50I_52G_53R_54W_55F_67L_, Q9UKT9]",-0.803,-0.856,0.232,-0.248
"FTCSVCGHFFTQKGNLLRHIKL [46F_47T_49S_50V_52G_53H_54F_55F_67L_, Q9UKT9]",-1.8,-2.26,-2.2,-2.2
